# Source: the supplement of paper PMC10849652
# Targets with a hit are over-represented here; the source holds about 7,900 in all. About 0.6% of all pairs of compound and target were hits.
# Compound: Cc1cc(SCc2sc(-c3ccc(C(F)(F)F)cc3)nc2C)ccc1OCC(=O)O
# Test: log2 fold change, soluble protein after heating vs DMSO (PISA); higher = thermal stabilisation; K562 cells, 10 uM, 30 min; active = over 0.2 and 3.5 SD of the protein, either way, in both replicates (recomputed)
# Outline: (§1)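 Quantification of soluble protein used TMTpro 16plex LC-MS/MS, with channel sums equalised. Samples were the supernatant after 21,000xg for 90 min of pooled aliquots from K562 cells (2×10^6 cells/mL) treated with 10 μM compound for 30 min, heated for 3 min over 48°C-58°C, and extracted in PBS with 0.5% NP-40 at 4°C. Values, from duplicates, describe thermal stability against control samples on a log2 fold-change scale.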
# Chain of UniProt Q9NZN4 (Q9NZN4 whole entry, looked up): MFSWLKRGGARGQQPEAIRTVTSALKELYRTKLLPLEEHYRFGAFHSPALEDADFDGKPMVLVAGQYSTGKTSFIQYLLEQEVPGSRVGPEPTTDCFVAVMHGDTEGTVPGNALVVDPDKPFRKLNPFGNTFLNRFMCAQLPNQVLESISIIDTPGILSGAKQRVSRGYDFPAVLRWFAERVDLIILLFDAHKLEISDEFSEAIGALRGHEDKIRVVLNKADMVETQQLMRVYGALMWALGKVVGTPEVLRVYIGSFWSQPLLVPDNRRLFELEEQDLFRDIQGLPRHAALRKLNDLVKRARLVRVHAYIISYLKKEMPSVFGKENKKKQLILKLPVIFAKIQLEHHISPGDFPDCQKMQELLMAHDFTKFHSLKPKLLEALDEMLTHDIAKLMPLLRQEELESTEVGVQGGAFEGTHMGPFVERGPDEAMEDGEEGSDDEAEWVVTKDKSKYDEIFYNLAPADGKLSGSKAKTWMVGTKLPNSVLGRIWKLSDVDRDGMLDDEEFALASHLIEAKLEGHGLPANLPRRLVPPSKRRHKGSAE
# Chain of UniProt Q96G46 (Q96G46 whole entry, looked up): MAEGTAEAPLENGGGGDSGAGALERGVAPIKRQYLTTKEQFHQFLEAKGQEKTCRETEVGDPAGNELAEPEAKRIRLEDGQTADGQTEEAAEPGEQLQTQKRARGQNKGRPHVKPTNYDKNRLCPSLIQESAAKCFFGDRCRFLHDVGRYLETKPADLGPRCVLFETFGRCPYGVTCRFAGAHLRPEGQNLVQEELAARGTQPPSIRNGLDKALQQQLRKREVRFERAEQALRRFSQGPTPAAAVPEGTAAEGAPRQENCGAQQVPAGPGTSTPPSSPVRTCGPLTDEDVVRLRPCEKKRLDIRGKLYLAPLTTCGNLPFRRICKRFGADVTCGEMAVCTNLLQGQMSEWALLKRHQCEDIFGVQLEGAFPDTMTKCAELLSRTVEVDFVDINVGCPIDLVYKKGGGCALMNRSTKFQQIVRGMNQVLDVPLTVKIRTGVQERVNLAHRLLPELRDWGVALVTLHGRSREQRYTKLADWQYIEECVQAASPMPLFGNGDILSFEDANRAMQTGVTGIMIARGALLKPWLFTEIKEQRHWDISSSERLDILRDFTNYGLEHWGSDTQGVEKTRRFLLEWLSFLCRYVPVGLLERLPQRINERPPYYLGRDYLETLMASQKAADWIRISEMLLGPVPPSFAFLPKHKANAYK
# Chain of UniProt Q6V1X1 (Q6V1X1 whole entry, looked up): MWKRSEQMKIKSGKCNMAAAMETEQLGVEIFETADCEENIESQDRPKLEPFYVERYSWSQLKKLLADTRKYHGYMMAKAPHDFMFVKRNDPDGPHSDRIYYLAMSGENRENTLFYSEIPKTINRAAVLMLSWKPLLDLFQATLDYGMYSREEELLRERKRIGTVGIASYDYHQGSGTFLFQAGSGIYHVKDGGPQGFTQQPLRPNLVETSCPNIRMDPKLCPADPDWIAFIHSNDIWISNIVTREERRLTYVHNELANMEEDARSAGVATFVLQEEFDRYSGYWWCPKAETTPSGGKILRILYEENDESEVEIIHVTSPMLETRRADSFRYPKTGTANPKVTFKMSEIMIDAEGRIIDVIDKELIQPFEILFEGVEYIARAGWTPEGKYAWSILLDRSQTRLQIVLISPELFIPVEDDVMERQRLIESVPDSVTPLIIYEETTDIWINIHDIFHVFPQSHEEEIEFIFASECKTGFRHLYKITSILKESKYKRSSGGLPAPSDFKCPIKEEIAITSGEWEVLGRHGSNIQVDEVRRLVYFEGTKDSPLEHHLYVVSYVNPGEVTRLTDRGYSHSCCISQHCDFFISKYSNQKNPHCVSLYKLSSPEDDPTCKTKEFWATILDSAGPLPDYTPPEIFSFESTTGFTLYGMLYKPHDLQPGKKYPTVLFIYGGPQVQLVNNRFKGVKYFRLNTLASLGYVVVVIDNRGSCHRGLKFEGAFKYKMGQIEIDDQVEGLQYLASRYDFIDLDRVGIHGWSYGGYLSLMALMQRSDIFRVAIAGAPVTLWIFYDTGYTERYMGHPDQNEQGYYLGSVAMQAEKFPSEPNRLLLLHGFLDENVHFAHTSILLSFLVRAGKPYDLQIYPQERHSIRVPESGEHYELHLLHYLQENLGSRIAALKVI
# Chain of UniProt Q9H410 (Q9H410 whole entry, looked up): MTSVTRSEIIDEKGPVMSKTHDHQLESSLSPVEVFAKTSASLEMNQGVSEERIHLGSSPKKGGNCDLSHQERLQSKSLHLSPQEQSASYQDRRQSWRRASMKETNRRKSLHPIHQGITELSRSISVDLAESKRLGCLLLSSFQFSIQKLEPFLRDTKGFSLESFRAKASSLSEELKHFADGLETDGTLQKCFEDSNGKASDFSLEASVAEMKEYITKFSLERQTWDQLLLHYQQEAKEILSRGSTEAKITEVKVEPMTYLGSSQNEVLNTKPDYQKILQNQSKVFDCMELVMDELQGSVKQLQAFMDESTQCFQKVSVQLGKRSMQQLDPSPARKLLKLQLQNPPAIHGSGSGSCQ
# Chain of UniProt P50570 (P50570 whole entry, looked up): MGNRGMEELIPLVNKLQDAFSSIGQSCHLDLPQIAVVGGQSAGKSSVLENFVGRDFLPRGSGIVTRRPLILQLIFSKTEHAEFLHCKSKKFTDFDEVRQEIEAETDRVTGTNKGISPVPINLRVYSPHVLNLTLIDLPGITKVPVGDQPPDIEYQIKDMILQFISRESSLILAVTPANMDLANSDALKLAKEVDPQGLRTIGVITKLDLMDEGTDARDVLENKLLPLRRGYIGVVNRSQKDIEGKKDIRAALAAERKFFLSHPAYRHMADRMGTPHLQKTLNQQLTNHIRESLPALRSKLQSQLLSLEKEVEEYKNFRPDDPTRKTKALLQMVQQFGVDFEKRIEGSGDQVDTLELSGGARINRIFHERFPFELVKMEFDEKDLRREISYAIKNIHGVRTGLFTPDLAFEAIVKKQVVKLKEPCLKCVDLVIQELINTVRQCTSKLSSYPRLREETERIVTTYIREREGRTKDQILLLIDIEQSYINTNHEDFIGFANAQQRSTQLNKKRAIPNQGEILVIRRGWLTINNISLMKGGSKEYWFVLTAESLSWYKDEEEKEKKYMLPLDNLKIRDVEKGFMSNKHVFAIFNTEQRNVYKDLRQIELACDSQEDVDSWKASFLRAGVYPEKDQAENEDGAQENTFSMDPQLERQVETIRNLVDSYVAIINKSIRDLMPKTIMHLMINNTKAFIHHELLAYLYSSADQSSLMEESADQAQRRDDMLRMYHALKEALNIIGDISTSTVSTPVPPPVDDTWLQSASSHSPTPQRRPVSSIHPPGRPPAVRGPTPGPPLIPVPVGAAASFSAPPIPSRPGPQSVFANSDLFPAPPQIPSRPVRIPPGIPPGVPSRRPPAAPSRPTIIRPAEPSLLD
# Chain of UniProt Q01780 (Q01780 whole entry, looked up): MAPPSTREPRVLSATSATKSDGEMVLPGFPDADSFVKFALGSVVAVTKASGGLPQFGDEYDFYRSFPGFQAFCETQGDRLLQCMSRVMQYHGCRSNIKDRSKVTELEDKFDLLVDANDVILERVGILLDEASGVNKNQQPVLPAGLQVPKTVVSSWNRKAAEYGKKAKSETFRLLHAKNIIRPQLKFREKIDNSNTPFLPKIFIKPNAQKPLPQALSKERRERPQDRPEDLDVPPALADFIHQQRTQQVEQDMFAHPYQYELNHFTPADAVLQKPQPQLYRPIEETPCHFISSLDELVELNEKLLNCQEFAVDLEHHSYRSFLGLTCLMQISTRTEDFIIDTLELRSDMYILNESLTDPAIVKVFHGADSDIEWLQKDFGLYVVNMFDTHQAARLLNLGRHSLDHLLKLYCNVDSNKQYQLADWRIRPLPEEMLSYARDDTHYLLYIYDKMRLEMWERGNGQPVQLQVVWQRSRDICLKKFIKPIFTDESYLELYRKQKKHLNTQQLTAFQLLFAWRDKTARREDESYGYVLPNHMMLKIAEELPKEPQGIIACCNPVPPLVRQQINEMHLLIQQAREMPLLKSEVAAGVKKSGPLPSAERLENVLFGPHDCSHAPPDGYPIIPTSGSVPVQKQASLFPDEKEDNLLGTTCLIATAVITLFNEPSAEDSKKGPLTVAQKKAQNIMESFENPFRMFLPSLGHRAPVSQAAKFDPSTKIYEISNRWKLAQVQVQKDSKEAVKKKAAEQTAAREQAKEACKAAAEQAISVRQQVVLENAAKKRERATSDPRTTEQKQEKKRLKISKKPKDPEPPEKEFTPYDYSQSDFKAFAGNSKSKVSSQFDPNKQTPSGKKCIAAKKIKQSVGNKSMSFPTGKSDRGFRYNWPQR
# Chain of UniProt Q8N128 (Q8N128 whole entry, looked up): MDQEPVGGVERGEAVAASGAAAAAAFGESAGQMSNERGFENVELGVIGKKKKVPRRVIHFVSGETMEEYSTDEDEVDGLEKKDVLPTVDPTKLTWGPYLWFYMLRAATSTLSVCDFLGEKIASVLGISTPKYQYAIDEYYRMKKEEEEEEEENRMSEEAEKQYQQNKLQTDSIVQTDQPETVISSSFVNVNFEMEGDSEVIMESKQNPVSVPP
# Chain of UniProt Q6UX07 (Q6UX07 whole entry, looked up): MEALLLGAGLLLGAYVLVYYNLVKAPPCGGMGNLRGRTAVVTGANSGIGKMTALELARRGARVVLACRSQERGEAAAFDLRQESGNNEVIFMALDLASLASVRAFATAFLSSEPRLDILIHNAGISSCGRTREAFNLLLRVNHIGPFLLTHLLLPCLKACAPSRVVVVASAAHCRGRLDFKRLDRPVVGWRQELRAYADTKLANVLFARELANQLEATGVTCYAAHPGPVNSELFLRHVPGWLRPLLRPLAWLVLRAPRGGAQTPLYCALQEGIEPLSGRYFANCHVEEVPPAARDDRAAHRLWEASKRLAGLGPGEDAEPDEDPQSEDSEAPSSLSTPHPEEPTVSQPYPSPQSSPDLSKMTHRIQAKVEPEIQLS
# Chain of UniProt Q8N8J7 (Q8N8J7 whole entry, looked up): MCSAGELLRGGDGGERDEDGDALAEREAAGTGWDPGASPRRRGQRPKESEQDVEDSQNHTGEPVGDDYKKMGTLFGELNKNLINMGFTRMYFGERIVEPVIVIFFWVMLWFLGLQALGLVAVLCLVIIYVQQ
row,Target,log2 fold change
1,EZH2 isoform 2 (UniProt Q15910),0.279 (inactive)
2,EHBP1L1 (UniProt Q8N3D4),0.115 (inactive)
3,DDX5 (UniProt P17844),0.165 (inactive)
4,FAM177A1 isoform 2 (UniProt Q8N128),-0.027 (inactive)
5,EXOC4 (UniProt Q96A65),0.162 (inactive)
6,E2F4 (UniProt Q16254),-0.019 (inactive)
7,DNAH10 (UniProt Q8IVF4),-0.082 (inactive)
8,DSN1 (UniProt Q9H410),-0.07 (inactive)
9,DNM2 isoform 4 (UniProt P50570),0.5 (inactive)
10,CWF19L2 (UniProt Q2TBE0),-0.001 (inactive)
11,DDOST (UniProt P39656),-0.016 (inactive)
12,CTSS (UniProt P25774),0.045 (inactive)
13,DUS3L (UniProt Q96G46),0.022 (inactive)
14,EFL1 (UniProt Q7Z2Z2),0.029 (inactive)
15,EEF1A1 (UniProt P68104),-0.004 (inactive)
16,FAM207A (UniProt Q9NSI2),-0.098 (inactive)
17,DPP8 (UniProt Q6V1X1),0.006 (inactive)
18,DDX27 (UniProt Q96GQ7),0.071 (inactive)
19,DBT (UniProt P11182),-0.042 (inactive)

row,Target,log2 fold change
1,FAM241A (UniProt Q8N8J7),-0.034 (inactive)
2,CYB561A3 isoform 2 (UniProt Q8NBI2),-0.014 (inactive)
3,FAM193B (UniProt Q96PV7),-0.189 (inactive)
4,FAM117A (UniProt Q9C073),0.067 (inactive)
5,EHD2 (UniProt Q9NZN4),0.002 (inactive)
6,DAXX (UniProt Q9UER7),0.006 (inactive)
7,DHRS13 (UniProt Q6UX07),0.139 (inactive)
8,CTNNB1 (UniProt P35222),-0.024 (inactive)
9,DOCK8 (UniProt Q8NF50),-0.036 (inactive)
10,EIF4G3 isoform 3 (UniProt O43432),0.075 (inactive)
11,DCP2 (UniProt Q8IU60),0.095 (inactive)
12,EIF2AK1 (UniProt Q9BQI3),0.053 (inactive)
13,FAF2 (UniProt Q96CS3),0.059 (inactive)
14,ELF1 (UniProt P32519),0.057 (inactive)
15,DNAJC24 (UniProt Q6P3W2),-0.024 (inactive)
16,EXOSC10 (UniProt Q01780),-0.138 (inactive)
17,DNAH5 (UniProt Q8TE73),-0.052 (inactive)
18,ELAC1 (UniProt Q9H777),0.004 (inactive)
19,EIF4E2 (UniProt O60573),0.07 (inactive)

# Compound: Cc1ccc(-n2nc(C(C)(C)C)cc2NC(=O)Nc2ccc(OCCN3CCOCC3)c3ccccc23)cc1 [doramapimod]
# Test: as above
# Outline: as §1
row,Target,log2 fold change
1,DYNC1I2 isoform 2 (UniProt Q13409),-0.079 (inactive)
2,EZH2 isoform 2 (UniProt Q15910),0.095 (inactive)
3,EHBP1L1 (UniProt Q8N3D4),-0.018 (inactive)
4,DDX5 (UniProt P17844),-0.044 (inactive)
5,FAM177A1 isoform 2 (UniProt Q8N128),-0.012 (inactive)
6,EXOC4 (UniProt Q96A65),0.016 (inactive)
7,E2F4 (UniProt Q16254),0.024 (inactive)
8,DNAH10 (UniProt Q8IVF4),-0.003 (inactive)
9,DSN1 (UniProt Q9H410),0.007 (inactive)
10,DNM2 isoform 4 (UniProt P50570),-0.203 (inactive)
11,CWF19L2 (UniProt Q2TBE0),-0.021 (inactive)
12,DDOST (UniProt P39656),0.005 (inactive)
13,CTSS (UniProt P25774),0.043 (inactive)
14,DUS3L (UniProt Q96G46),0.033 (inactive)
15,EFL1 (UniProt Q7Z2Z2),-0.013 (inactive)
16,EEF1A1 (UniProt P68104),-0.062 (inactive)
17,FAM207A (UniProt Q9NSI2),0.101 (inactive)
18,DPP8 (UniProt Q6V1X1),0.008 (inactive)
19,DDX27 (UniProt Q96GQ7),0.135 (inactive)
20,DBT (UniProt P11182),0.029 (inactive)

row,Target,log2 fold change
1,FAM241A (UniProt Q8N8J7),-0.018 (inactive)
2,CYB561A3 isoform 2 (UniProt Q8NBI2),0.021 (inactive)
3,FAM193B (UniProt Q96PV7),-0.046 (inactive)
4,FAM117A (UniProt Q9C073),0.017 (inactive)
5,EHD2 (UniProt Q9NZN4),0 (inactive)
6,DAXX (UniProt Q9UER7),0 (inactive)
7,DHRS13 (UniProt Q6UX07),0.123 (inactive)
8,CTNNB1 (UniProt P35222),0.047 (inactive)
9,DOCK8 (UniProt Q8NF50),-0.004 (inactive)
10,EIF4G3 isoform 3 (UniProt O43432),0.013 (inactive)
11,DCP2 (UniProt Q8IU60),0.147 (inactive)
12,EIF2AK1 (UniProt Q9BQI3),0.068 (inactive)
13,FAF2 (UniProt Q96CS3),0.023 (inactive)
14,ELF1 (UniProt P32519),-0.039 (inactive)
15,DNAJC24 (UniProt Q6P3W2),0.038 (inactive)
16,EXOSC10 (UniProt Q01780),0.097 (inactive)
17,DNAH5 (UniProt Q8TE73),-0.031 (inactive)
18,FAM118B (UniProt Q9BPY3),-0.003 (inactive)
19,ELAC1 (UniProt Q9H777),0.007 (inactive)
20,EIF4E2 (UniProt O60573),-0.069 (inactive)
